In PubChem BioAssay:
Calls of active or inactive are those of the source.

Legend:
[1] = tested on: Plasmodium falciparum Sir2 (PF13_0152, Sir2A); assay: Plasmodium falciparum Sir2A binding compounds – biochemical, small-molecule microarray, 635 nm fluorescence, primary screen (AID 1098); details: fluorescence 635 nm, higher = more signal;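 further: score merges spot fluorescence intensity with its signal-to-noise ratio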
[2] = probe aDKK1 binding to arrayed compounds – biochemical, biotinylated probe, 635/667 nm fluorescence, primary screen (AID 1099); details: small-molecule microarray, higher = more signal;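 further: score merges 667nm spot fluorescence with signal to noise across triplicate slides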
[3] = probe aCHRDL2 binding to arrayed compounds – biochemical, biotinylated probe, 635/667 nm fluorescence, primary screen (AID 1100); details: small-molecule microarray, higher = more signal
[4] = change in splice reporter luminescence, either direction, cell-based, HEK293, spliceosome inhibition project, primary screen (AID 1101); details: HEK293 splicing luciferase reporter, 24 h, higher = more signal, called active from +8 up or from −8 down;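 further: HEK293 cells carrying a splicing-competent luciferase reporter gene; test concentration not given here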
[5] = biological target: Fibroblast growth factor 10 (Homo sapiens) (UniProt O15520); assay: compounds binding fibroblast growth factor 10 – biochemical, small-molecule microarray, 635 nm fluorescence, primary screen (AID 1102); details: FGF10 binding, fluorescence 635 nm, higher = more signal
Chain of Fibroblast growth factor 10 (Homo sapiens) (O15520 whole entry, looked up): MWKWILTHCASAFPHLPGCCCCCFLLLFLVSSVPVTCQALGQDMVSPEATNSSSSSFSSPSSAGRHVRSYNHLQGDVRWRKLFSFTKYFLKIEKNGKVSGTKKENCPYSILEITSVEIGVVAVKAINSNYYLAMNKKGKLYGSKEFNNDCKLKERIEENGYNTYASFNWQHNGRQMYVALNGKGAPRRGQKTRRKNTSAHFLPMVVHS

[6] = tested on: glycogen synthase kinase-3 (GSK3A per assay name; protocol says GSK3B); assay: compounds binding glycogen synthase kinase-3 – biochemical, small-molecule microarray, 635 nm fluorescence, GSK3A, primary screen (AID 1103); details: fluorescence 635 nm, higher = more signal; further: the record names both GSK3A and GSK3B
[7] = biological target: Epidermal growth factor receptor (Homo sapiens) (UniProt P00533); assay: compounds binding epidermal growth factor receptor – biochemical, small-molecule microarray, 635 nm fluorescence, primary screen (AID 1104); details: EGFR binding, higher = more signal;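 further: score merges 667 nm emission intensity with spot signal to noise over triplicate slides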
Chain of Epidermal growth factor receptor (Homo sapiens) (P00533 whole entry, looked up): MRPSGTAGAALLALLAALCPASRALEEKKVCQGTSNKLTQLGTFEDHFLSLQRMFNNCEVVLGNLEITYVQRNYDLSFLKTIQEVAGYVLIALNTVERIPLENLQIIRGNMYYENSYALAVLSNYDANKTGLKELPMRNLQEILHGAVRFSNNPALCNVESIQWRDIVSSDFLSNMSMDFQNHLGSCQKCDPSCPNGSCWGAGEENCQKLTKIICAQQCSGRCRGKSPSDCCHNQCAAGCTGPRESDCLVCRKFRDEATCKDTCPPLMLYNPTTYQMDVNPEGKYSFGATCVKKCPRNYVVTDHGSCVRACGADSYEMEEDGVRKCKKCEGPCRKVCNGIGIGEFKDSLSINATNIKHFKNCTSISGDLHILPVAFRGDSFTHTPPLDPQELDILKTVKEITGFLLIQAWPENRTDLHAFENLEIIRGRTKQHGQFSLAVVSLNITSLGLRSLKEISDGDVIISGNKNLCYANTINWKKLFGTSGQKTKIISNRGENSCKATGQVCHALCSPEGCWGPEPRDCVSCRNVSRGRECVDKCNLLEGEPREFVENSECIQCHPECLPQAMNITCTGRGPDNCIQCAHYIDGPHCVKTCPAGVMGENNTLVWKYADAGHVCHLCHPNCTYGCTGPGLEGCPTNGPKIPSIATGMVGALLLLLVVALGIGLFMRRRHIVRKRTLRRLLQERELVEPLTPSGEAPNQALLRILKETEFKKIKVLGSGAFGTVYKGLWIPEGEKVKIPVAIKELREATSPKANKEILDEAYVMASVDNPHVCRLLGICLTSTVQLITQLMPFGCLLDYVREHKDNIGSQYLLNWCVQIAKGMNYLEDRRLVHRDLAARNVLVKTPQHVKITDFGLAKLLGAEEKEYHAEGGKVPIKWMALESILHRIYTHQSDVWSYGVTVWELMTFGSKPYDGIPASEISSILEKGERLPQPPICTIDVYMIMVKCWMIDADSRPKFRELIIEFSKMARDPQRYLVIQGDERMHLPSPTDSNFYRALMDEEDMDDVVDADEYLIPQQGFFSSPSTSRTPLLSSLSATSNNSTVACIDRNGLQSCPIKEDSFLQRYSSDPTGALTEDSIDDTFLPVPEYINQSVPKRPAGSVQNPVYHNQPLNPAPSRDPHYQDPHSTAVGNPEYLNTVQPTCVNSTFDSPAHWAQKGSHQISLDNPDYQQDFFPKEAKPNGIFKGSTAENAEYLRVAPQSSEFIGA

[8] = biological target: Follistatin-related protein 3 (Homo sapiens) (UniProt O95633); assay: compounds binding follistatin-related protein 3 – biochemical, small-molecule microarray, 635 nm fluorescence, primary screen (AID 1105); details: FSTL3 binding, higher = more signal;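 further: score merges emission near 667 nm and signal to noise per printed spot across three slides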
Chain of Follistatin-related protein 3 (Homo sapiens) (O95633 whole entry, looked up): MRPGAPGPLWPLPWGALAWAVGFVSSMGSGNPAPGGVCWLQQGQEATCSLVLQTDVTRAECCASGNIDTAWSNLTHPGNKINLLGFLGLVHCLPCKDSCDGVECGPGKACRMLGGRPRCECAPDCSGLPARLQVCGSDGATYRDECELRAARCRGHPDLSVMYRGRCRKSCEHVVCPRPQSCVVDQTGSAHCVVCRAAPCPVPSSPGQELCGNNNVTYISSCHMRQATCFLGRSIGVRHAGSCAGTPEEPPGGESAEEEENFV

[9] = biological target: Dickkopf-related protein 1 (Homo sapiens) (UniProt O94907); assay: small molecules binding DKK1 protein – biochemical, small-molecule microarray, 635 nm fluorescence scan, primary screen (AID 1106); details: higher = more signal;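 further: score merges emission near 667 nm with signal to noise over three replicate slides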
Chain of Dickkopf-related protein 1 (Homo sapiens) (O94907 whole entry, looked up): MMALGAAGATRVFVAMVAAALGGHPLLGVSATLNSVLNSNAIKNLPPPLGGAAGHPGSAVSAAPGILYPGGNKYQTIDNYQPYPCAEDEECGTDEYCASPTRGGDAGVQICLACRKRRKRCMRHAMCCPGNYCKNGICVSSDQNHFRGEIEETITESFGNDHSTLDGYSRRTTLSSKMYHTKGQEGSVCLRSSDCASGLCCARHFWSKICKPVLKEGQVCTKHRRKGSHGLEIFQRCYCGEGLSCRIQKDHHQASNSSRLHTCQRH

[10] = tested on: Inhibin beta A chain (activin A); assay: small molecules binding activin A – biochemical, small-molecule microarray, 635 nm fluorescence scan, primary screen (AID 1107); details: INHBA, higher = more signal;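 further: mouse activin A protein probed at 4.33 µg/mL on printed slides; score merges bound-protein fluorescence near 667 nm with spot signal-to-noise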
[11] = tested on: Human papillomavirus type 1a protein E7 (residues 44-93); assay: small molecules binding HPV E7 44-93 – biochemical, small-molecule microarray, residues 44-93, 635 nm fluorescence, primary screen (AID 1108); details: fluorescence 635 nm, higher = more signal;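 further: E7 fragment applied at 1 µg/mL in TBST for 1 h at 4 C; score combines spot fluorescence with its signal to noise ratio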
[12] = hepatitis C replication reporter changes, two-sided – Huh7 cells, luciferase reporter, HCV replication inhibitor project, primary screen (AID 1109); details: Huh7 HCV replicon luciferase reporter, 48 h; higher = more signal;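 further: huh7 hepatoma cells harbouring a luciferase neomycin HCV replicon reporter; luciferase luminescence as measure of HCV replicon replication; test concentration not given here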
[13] = biological target: Left-right determination factor 2 (Homo sapiens) (UniProt O00292); assay: small molecules binding LEFTY2 protein – biochemical, small-molecule microarray, 635 nm fluorescence scan, primary screen (AID 1110); details: higher = more signal
Chain of Left-right determination factor 2 (Homo sapiens) (O00292 whole entry, looked up): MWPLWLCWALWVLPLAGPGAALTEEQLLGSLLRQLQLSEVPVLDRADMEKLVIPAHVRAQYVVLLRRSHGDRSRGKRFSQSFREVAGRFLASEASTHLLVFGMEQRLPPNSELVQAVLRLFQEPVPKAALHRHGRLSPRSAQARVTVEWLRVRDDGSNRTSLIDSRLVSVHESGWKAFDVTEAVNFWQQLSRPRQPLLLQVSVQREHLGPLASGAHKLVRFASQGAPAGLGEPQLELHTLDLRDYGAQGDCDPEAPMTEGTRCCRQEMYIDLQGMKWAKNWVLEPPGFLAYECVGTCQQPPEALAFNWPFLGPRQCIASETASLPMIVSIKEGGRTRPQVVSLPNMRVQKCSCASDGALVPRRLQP

[14] = biological target: Calmodulin-1 (Homo sapiens) (UniProt P0DP23); assay: small molecules binding calmodulin-1 with EGTA – biochemical, small-molecule microarray, Cy5-labelled CALM1, profiling panel (AID 1111); details: Cy5-CALM1 binding fluorescence, higher = more signal;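 further: labelled calmodulin applied in Tris saline Tween buffer holding calcium plus EGTA and DTT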
[15] = biological target: Calmodulin-1 (Homo sapiens) (UniProt P0DP23); assay: small molecules binding Ca-loaded calmodulin-1 – biochemical, small-molecule microarray, Cy5-labelled CALM1, plus calcium, artefact control for SMM control-protein annotation, profiling panel (AID 1112); details: Cy5-CALM1 binding fluorescence, higher = more signal;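 further: score merges spot fluorescence with signal to noise from triplicate slides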
[16] = probe aWnt5a binding to arrayed compounds – biochemical, biotinylated probe, 635/667 nm fluorescence, primary screen (AID 1113); details: small-molecule microarray, higher = more signal;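 further: score merges 667 nm fluorescence intensity with signal-to-noise per printed feature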
[17] = probe aShh binding to arrayed compounds – biochemical, biotinylated probe, 635/667 nm fluorescence, primary screen (AID 1114); details: small-molecule microarray, higher = more signal;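 further: probe is biotin-labelled aShh protein from a stem cell growth factor screen; measures binding of labelled protein to compounds printed on the slide; score merges feature fluorescence at 667 nm with signal-to-noise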
[18] = probe aNog binding to arrayed compounds – biochemical, biotinylated probe, 635/667 nm fluorescence, primary screen (AID 1115); details: small-molecule microarray, higher = more signal;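 further: probe is biotinylated aNog protein used at 0.15 µg/mL for 1 h at 4 C; z-score combines 667 nm fluorescence of each spot with its signal to noise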
[19] = biological target: Torsin-1A-interacting protein 1 (Homo sapiens) (UniProt Q5JTV8); assay: compound microarray binding of lysate hLAP1 – cell lysate, small-molecule microarray, COS7 lysate, 635/667 nm fluorescence, primary screen (AID 1116); details: 635 nm fluorescence, higher = more signal
Chain of Torsin-1A-interacting protein 1 (Homo sapiens) (Q5JTV8 whole entry, looked up): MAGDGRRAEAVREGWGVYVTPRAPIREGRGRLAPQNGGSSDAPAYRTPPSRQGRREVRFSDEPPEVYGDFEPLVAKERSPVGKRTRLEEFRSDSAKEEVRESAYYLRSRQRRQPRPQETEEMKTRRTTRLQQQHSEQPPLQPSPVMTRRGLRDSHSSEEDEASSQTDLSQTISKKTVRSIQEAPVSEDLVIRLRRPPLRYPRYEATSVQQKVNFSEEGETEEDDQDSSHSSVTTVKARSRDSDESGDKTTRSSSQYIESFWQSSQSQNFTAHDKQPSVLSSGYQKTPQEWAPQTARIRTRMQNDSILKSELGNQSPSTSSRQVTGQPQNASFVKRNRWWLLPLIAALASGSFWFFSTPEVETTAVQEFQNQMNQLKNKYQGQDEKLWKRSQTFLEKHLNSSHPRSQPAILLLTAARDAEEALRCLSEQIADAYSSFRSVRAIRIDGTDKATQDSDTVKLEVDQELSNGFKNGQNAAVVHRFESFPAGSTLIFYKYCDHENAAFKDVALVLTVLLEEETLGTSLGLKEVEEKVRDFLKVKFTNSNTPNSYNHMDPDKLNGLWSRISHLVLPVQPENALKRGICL

[20] = biological target: Alpha-bungarotoxin (Bungarus multicinctus) (UniProt P60615); assay: compounds binding labelled alpha-BTX control protein – biochemical, small-molecule microarray, Alexa647 label, 635/667 nm fluorescence, artefact control for SMM control protein annotation, profiling panel (AID 1117); details: alpha-BTX-A647 binding fluorescence, higher = more signal
Chain of Alpha-bungarotoxin (Bungarus multicinctus) (P60615 whole entry, looked up): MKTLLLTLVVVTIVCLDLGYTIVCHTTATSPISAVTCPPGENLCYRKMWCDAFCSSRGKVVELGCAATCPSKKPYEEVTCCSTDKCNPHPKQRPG

| Compound | composite z-score [1] | composite z-score [2] | composite z-score [3] | z-score [4] | composite z-score [5] | composite z-score [6] | composite z-score [7] | composite z-score [8] | composite z-score [9] | composite z-score [10] | composite z-score [11] | z-score [12] | composite z-score [13] | composite z-score [14] | composite z-score [15] | composite z-score [16] | composite z-score [17] | composite z-score [18] | composite z-score [19] | composite z-score [20] |
| --- | --- | --- | --- | --- | --- | --- | --- | --- | --- | --- | --- | --- | --- | --- | --- | --- | --- | --- | --- | --- |
| CC(C)(C)N1CC=CC23O[C@@H]4C=CCOC(=O)[C@@H]4[C@H]2C(=O)N(CCCCCO)[C@@H]3C1=O (stereo not given in full) | 1.12 | -0.275 | 0.0408 | -0.018 (inactive) | -0.804 | -1.54 | -1.63 | -1.67 | -0.499 | -0.0694 | -1.2 | -0.394 | -0.788 | -0.821 | -0.0669 | -0.169 | -0.221 | 1.03 | 2.1 | -1.45 |
| CCOC(=O)C[C@H]1[C@H](OC(=O)c2ccc(-c3ccccc3)cc2)[C@@H](NC(=O)Cc2ccc(OC)cc2)c2cc(OCCCO)ccc2N1C(=O)c1ccc2ccccc2n1 | 0.042 | 0.593 | 0.294 | -1.05 (inactive) | 0.181 | 0.267 | -0.127 | 0.367 | 0.0289 | 0.827 | 1.13 | -1.92 | 0.0394 | 0.882 | -0.0431 | 0.0068 | -0.282 | -0.201 | -0.0103 | 0.0263 |
| Cc1cc(C)c(C(O)C2C=CC3C(=O)N(c4ccccc4)C(=O)C3N2Nc2ccc(C#N)cc2)c(C)c1 (stereo not given) | 0.586 | 1.05 | 1.24 | 0.757 (inactive) | 1.27 | 1.22 | 0.283 | 1.22 | -0.0911 | 0.7 | 0.486 | -0.111 | 0.219 | 2.56 | 1.17 | 0.0894 | -0.0793 | 1.97 | 0.922 | 1.79 |
| Cc1c(NC(=O)CC#N)c(=O)n(-c2ccccc2)n1C | 0.345 | -0.274 | -0.47 | 0.933 (inactive) | 0.118 | 0.526 | 0.322 | 0.367 | 0.273 | -0.256 | 0.371 | -0.27 | 0.364 | 0.121 | -0.235 | -0.0944 | 0.253 | -0.434 | 0.292 | 1.08 |
| C=CC[C@]1(C(=O)N2CCOCC2)N=C(c2ccc(OCCCO)cc2)O[C@H]1c1ccccc1 | 1.44 | 0.573 | 1.01 | -0.0214 (inactive) | 0.182 | 1.28 | -0.201 | -0.524 | 0.142 | 0.862 | 1.18 | -0.716 | -0.42 | 0.732 | 1.14 | -0.0512 | 0.218 | 1.53 | 2.09 | 2.05 |
| C=CCC(OC(C)=O)[C@@H]1[C@@H](N(Cc2cccc3ccccc23)C(=O)c2ccc(C)cc2)c2cc(OCCCO)ccc2N1C(=O)Cc1ccc(OC)cc1 (stereo not given in full) | 0.102 | -0.413 | -0.281 | -1.53 (inactive) | -0.104 | 0.0349 | 0.254 | 0.492 | 0.576 | 1.05 | 0.332 | -0.22 | -0.248 | 0.327 | -0.0943 | -0.124 | 0.0278 | -0.198 | 0.0873 | 0.215 |
| CCCCCN1CC=CC23O[C@@H]4C=CCOC(=O)[C@@H]4[C@H]2C(=O)N(CCCO)[C@@H]3C1=O (stereo not given in full) | 1.63 | -0.263 | 0.359 | -1.76 (inactive) | -0.519 | 0.462 | -0.681 | -0.264 | -0.49 | 0.908 | 1.35 | -0.538 | -0.642 | -0.568 | 0.487 | -0.204 | -0.0709 | 0.0707 | 2.65 | -0.339 |
| CCCCCCc1nc(CCCc2cc3c(c(CCCCCC)n2)[Si](C(C)C)(C(C)C)OC3)cc2c1[Si](C(C)C)(C(C)C)OC2 | -0.432 | -0.33 | -0.138 | 0.775 (inactive) | -0.408 | -0.242 | -0.0687 | -0.176 | 0.279 | 1.49 | -0.893 | -3.46 | -0.116 | -0.63 | -0.0511 | -0.1 | 0.214 | -0.303 | -0.386 | -0.325 |
| CCCC[C@H]1OB(O)C[C@H]2C1=C(C)C[C@H]1C(=O)N(Cc3ccccc3)C(=O)[C@H]12 | 0.148 | -0.109 | -0.665 | 0.0984 (inactive) | 1.13 | 0.507 | 0.244 | 1.25 | 0.999 | 0.181 | 0.152 | 0.885 | 0.369 | 0.229 | -0.326 | 0.0017 | -0.0396 | -0.351 | -0.254 | -0.277 |
| CC(=O)C1=CCC(c2ccccc2)N(S(=O)(=O)c2ccc(C)cc2)C1 (stereo not given) | 1.4 | 0.196 | 0.469 | 0.0149 (inactive) | 0.586 | 0.258 | 0.255 | 1.01 | 0.0538 | 1.12 | 1.41 | -0.975 | 0.034 | -0.105 | -0.163 | -0.0758 | 0.156 | 0.471 | 1.28 | 0.19 |
| O=C(O)[C@@]1(Cc2ccccc2)N=C(c2ccc(OCCCO)cc2)O[C@H]1c1ccccc1 | 1.03 | 0.116 | 0.614 | -0.674 (inactive) | 0.252 | -0.11 | -1.02 | 0.0206 | -0.872 | 0.779 | 0.843 | -0.0284 | -1.13 | 0.102 | 1.07 | -0.0179 | 0.216 | 0.966 | -0.514 | 1.07 |
